# Compound activity as filed in PubChem BioAssay.
# NCF1 inh: p47phox (human) inhibition; P14598; p47phox/p22phox peptide binding, fluorescence polarization, 2 h; inhibition, % at 24.7 µM; 220,000 compounds, 0.53% hits; AID 1274;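 active = inhibition above about 30%, limit read from the data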;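 also: 0% = p47phox with labelled peptide and 100% = labelled peptide alone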
# Target sequence (P14598 whole entry, looked up): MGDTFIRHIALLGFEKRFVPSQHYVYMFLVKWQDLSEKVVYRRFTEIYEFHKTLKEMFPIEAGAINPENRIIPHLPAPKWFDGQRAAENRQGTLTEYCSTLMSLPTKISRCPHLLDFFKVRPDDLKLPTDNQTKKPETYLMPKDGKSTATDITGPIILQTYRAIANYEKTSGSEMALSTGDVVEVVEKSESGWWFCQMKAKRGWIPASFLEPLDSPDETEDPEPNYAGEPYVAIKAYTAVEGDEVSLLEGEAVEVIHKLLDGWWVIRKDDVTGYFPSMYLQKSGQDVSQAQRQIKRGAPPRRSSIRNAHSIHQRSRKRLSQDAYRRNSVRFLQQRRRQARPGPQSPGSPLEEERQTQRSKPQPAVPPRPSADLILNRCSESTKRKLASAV
# ZTA counter: blocks Epstein-Barr virus ZTA, an EBNA-1 counter-screen. 320,000 compounds, 0.15% hits. P03206. ZTA-DNA binding, fluorescence polarization. inhibition, % at 11 µM; in the data active = inhibition above about 33%
# Target sequence (P03206 whole entry, looked up): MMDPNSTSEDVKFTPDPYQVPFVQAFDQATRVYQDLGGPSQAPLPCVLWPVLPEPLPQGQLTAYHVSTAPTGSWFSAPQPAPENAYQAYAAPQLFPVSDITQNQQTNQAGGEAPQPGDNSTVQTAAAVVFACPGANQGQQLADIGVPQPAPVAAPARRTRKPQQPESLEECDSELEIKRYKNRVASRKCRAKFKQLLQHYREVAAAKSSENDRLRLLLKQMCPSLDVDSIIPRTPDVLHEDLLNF
# aDG glyco up: increases alpha dystroglycan glycosylation; activation, % at 10 µM; 360,000 compounds, 0.22% hits; Pro5-aDG cells, alpha-DG glycosylation AlphaScreen (IIH6); 0% Pro5, 100% B10-LARGE cell signal; AID 624168;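 active = activation of at least 8% versus controls, or a plate z-score of at least 8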;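 also: Pro5 are CHO cells carrying HIG-tagged alpha-DG that lacks glycosylation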
# EBNA-1 inhibitor: blocks EBNA-1 binding to DNA. EBNA-1 DNA binding, fluorescence polarization. 300,000 compounds, 0.34% hits. inhibition, % at 14.8 µM. AID 1950; in the data active = inhibition above about 28%
# PG9 Ab binder: small molecules binding HIV-1 gp120 antibody PG9; 360,000 compounds, 0.43% hits; TR-FRET gp120-PG9 antibody binding; inhibition, % at 6.7 µM; in the data active = inhibition above about 8.5%
# NR1D1 modulator: modulates human Rev-erb alpha binding to DNA; Rev-erbα–FITC-DNA binding, fluorescence polarization, 90 min; activity, % at 10 µM; 370,000 compounds, 0.79% hits; AID 1259318;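 active = activity above about 14%, limit read from the data; passing the limit was not always enough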;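 also: 0% = DMSO wells with 35 nM protein and 100% = DMSO wells with 750 nM protein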
# NR1D1 mod conf: confirmation of modulators of human Rev-erb alpha DNA binding | shares compounds with NR1D1 modulator | 3,000 compounds, 61% hits | Rev-erb alpha FITC-DNA binding, fluorescence polarization, 90 min | activation, % at 25 µM | AID 1259319;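 active = activation at or above a set limit, or at least 3 SD above the negative control mean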;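 also: 0% = 35 nM protein with DMSO and 100% = 750 nM protein high control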
# RORg counter: affects RORgamma DNA binding in a Rev-erb alpha counter-screen | purified RORgamma protein-FITC-DNA binding, fluorescence polarization | IC50, µM | AID 1259320 | 910 compounds, 8% hits | shares compounds with NR1D1 modulator;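 active = Compounds whose fitted half-maximal concentration for disrupting protein-DNA binding is below 10 micromolar; the record names Rev-erb in its text, so the target is in doubt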
# The depositor's hits bear a star; i = inactive; . = no result shown; ! = not confirmed by another sample. Hits are enriched below; roughly 1.9% of the tested compounds scored in any of these assays.
SMILES,NCF1 inh,ZTA counter,aDG glyco up,EBNA-1 inhibitor,PG9 Ab binder,NR1D1 modulator,NR1D1 mod conf,RORg counter
Cc1coc(NC(=O)CSc2nc(-c3ccc(Cl)cc3)cc(C(F)(F)F)c2C#N)n1,-52,-7,0,8,0,78*,66*,>40
CCOc1ccc(-c2nnn(CC(=O)c3cc(OC)ccc3OC)n2)cc1,-3,-7,1,-5,-2,19*,5,.
CS(=O)(=O)c1ccc2nc(NC(=O)c3cc([N+](=O)[O-])cc([N+](=O)[O-])c3)sc2c1,.,3,0,-12,-1,5,.,.
COc1cc2[nH]c(=O)c(C(=O)NCc3ccc(F)cc3)c(O)c2cc1OC,.,.,0,.,1,25*,19*,.
COc1ccc(CNC(=O)CCCn2c(SCC#N)nc3cc4c(cc3c2=O)OCO4)cc1,-8,14,0,18,0,-3,.,.
CCOC(=O)c1ccc2c(c1)nc(SCC(=O)c1ccco1)n2CC,0,3,0,1,0,-6,.,.
CC(=O)c1cc(NC(=O)c2cccc(C(F)(F)F)c2)c(=O)oc1/C=C/N(C)C,-42,2,0,-5,-1,20*,14,.
O=C(CSc1nc2ccccc2c(=O)n1-c1ccc(F)cc1)Nc1ccc(N2CCOCC2)cc1,-4,8,0,1,0,-5,.,.
CC(=O)N1CCc2c(sc(NC(=O)C3CC3)c2-c2nc3ccccc3s2)C1,-107,0,0,2,0,170*,5,.
CCCCCC(=O)NC1CCCCN(Cc2ccc(C)cc2)C1=O (stereo not given),.,.,.,.,.,5,.,.
CSc1ccccc1-c1nnc(-c2ccc(Cl)c(Cl)c2)o1,-15,8,0,3,0,47*,51*,>40
CC(=O)c1cc(NC(=O)c2ccc(Cl)cc2)c(=O)oc1/C=C/N(C)C,-7,-14,0,0,-10,26*,29*,.
COC(=O)C1CN(Cc2cn(CCOC(C)=O)nn2)CCS(=O)(=O)N1Cc1ccc(F)cc1 (stereo not given),.,.,.,.,.,-8,.,.
CCCCNC(=O)c1cc2nc3c(c(C(F)(F)F)n2n1)CCc1ccccc1-3,-9,-5,0,1,0,30*,7,.
O=C(NCc1cccnc1)C(=O)NCC(c1ccco1)N1CCN(c2ccccc2F)CC1 (stereo not given),-4,-1,0,1,0,-5,.,.
Cc1ccc(/C=C/c2ccc(N(C)C)cc2)[n+](C)c1,.,5,0,-10,-20,37*,50*,i
CCc1ccccc1N(C(=O)c1snc(C(N)=O)c1N)C(C(=O)NCC1CCCO1)c1ccc(N(C)C)cc1 (stereo not given),.,.,0,.,1,11,.,.
Cc1ccc(-n2nnc(-c3cc4ccccc4nc3Cl)n2)cc1,-14,3,0,-2,0,35*,30*,.
Cc1ccc(-c2nc3ccccc3s2)cc1NC(=O)c1cc(-n2cnnc2)ccc1Cl,1,5,0,-7,4,33*,32*,>40
COc1ccc(CC(=O)Nc2cc(C)c3c(=O)oc4ccccc4c3n2)cc1,.,16,0,-4,0,41*,32*,>40
Cc1ccc(OCC(=O)Nc2ccc(Cl)cc2)c(-n2nc3ccccc3n2)c1,0,-9,0,-3,0,69*,10,.
N#Cc1c(-c2cccs2)cc(-c2cccs2)[nH]c1=O,-21,-16,0,-5,6,4,.,.
CN1/C(=C\C=C2/C(=O)Oc3ccccc3C2=O)C(C)(C)c2ccccc21,-267,3,.,7,-2,59*,53*,>40
O=C(Nc1nnc(SCc2c(Cl)cccc2Cl)s1)c1ccc2ncsc2c1,1,0,.,-4,.,.,.,.
O=c1oc2c3c4c(cc2c(C(F)(F)F)c1CCN1CCOCC1)CCCN4CCC3,-6,11,2,-11,-2,52*,63*,>40
SMILES,NCF1 inh,ZTA counter,aDG glyco up,EBNA-1 inhibitor,PG9 Ab binder,NR1D1 modulator,NR1D1 mod conf,RORg counter
CNC(=O)c1ccsc1NC(=O)c1sc2ccccc2c1Cl,-48,3,0,10,-1,96*,72*,>40
CC(=O)c1cc(-c2ccccc2)n(CC(=O)NCc2ccccc2)c1C,.,.,.,.,.,-8,.,.
O=C(Nc1nccs1)c1c(O)c2cccc3c2n(c1=O)CCC3,3,4,.,-4,1,36*,30*,.
Cc1nn(-c2cccc(Cl)c2)c(Cl)c1/C=N/NC(=O)c1cccs1,-4,16,0,9,-2,-7,.,.
Cc1c(Cc2ccc3c(c2)OCO3)sc(NC(=O)c2ccc3ccccc3c2)c1C(N)=O,6,-2,0,11,0,23*,2,.
Cc1cc(C(=O)OC(C)C(=O)Nc2nc(-c3ccccc3)cs2)c(C)o1 (stereo not given),-22,-10,0,-7,0,2,.,.
CCOC(=O)c1ccccc1NC(=O)Cn1cnc2c(cnn2-c2ccc(OC)cc2)c1=O,.,-8,.,-8,-1,22*,9,.
CCOC(=O)c1nn(-c2ccc(F)cc2)c(=O)cc1OCC(=O)Nc1ccc(OCC)cc1,.,13,0,7,-1,19*,-14,.
C=CCC[C@@H](Cc1ccc(F)cc1)C(=O)OC[C@H](C)NC(=O)[C@@H](CC=C)CC(=O)N(CCO)Cc1ccccc1,.,.,0,.,1,13*,-5,.
O=C(Nc1nc(-c2ccc3c(c2)Cc2ccccc2-3)cs1)c1ccccc1,-7,6,0,15,-3,50*,14,.
CCCc1cc(=O)oc2cc(OCC(=O)N3CCc4ccccc43)ccc12,1,8,0,4,2,21*,8,.
O=S1(=O)c2c(cccc2N2CCSCC2)Oc2ccccc2CN1Cc1cn(Cc2ccc(C(F)(F)F)cc2)nn1,.,.,.,.,.,2,.,.
Cc1cccc(NC(=O)CCN2C(=O)c3ccccc3C2=O)n1,-8,4,0,2,2,6,.,.
COc1ccccc1C(=O)CN1C(=O)NC2(CCCc3ccccc32)C1=O (stereo not given),.,.,0,.,2,-7,.,.
COc1ccc(NC(=O)CSc2nnc(C3CC3)n2-c2ccccc2)cc1,-5,12,0,0,-1,3,.,.
CCC[C@@H]1C[C@@H](C(=O)N[C@H]([C@H]2O[C@H](SC)[C@H](O)[C@@H](O)[C@H]2O)[C@H](C)O)N(C)C1,.,.,.,.,.,-4,.,.
COc1ccc(-c2cc3ncc(C(C)=O)c(C)n3n2)cc1,1,2,0,-2,0,36*,13,.
CC1=C(C#N)C(c2ccccc2)C2=C(N1)c1ccccc1C2=O (stereo not given),-19,4,1,1,0,-3,.,.
CCCCNS(=O)(=O)/C=C/c1cc(C)ccc1CNC(=O)OC(C)(C)C,.,.,.,.,.,9,.,.
